# Screens: PubChem BioAssay, National Center for Advancing Translational Sciences (NCATS)
# Compounds with a hit are over-represented: about 3.2% of the library has one in this group of screens.
# GoLoco inh red: blocks human Gai1 binding to RGS12 GoLoco peptide, red readout; P63096; Gai1:RGS12 GoLoco peptide FP, rhodamine, 10 min; Potency, µM (highest dose often 61.6 µM), inactives show at the highest dose activity, negative = inhibition, most hits filed as inhibitors; 230,000 tested, 0.44% active; active = well fitted inhibition curve with a large enough effect, not every such curve was filed as active; inactive = no such curve, though single readings can be large or run the other way; also: nearly all actives have a fitted effect of over 30% in size
# Target sequence (P63096 whole entry, looked up): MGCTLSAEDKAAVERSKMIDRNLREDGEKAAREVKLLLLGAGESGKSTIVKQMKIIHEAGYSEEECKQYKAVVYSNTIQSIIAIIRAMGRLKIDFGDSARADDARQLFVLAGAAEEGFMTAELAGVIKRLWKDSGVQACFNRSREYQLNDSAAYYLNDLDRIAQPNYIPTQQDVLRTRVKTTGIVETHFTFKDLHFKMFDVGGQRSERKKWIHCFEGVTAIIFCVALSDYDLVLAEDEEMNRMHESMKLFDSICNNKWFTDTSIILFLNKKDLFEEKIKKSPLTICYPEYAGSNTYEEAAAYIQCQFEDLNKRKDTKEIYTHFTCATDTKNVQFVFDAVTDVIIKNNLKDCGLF
# Tau ThT inhib: blocks human tau fibril formation measured by thioflavin T | Potency, µM (doses to about 57.4 µM), for the others: at the top dose activity, negative = inhibition, hits mostly inhibitors | 270,000 tested, 2.1% active | recombinant tau K18 P301L, heparin-induced fibrillization, ThT fluorescence | P10636; also: nearly all actives have a fitted effect of over 55% in size
# Target sequence (P10636 561-689 P618L limits assumed): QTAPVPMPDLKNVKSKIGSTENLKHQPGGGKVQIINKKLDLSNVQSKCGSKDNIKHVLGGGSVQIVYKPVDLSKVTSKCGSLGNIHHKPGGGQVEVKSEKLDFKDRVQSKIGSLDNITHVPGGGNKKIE
#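 K18 P301L tau (15 uM + 0.24 uM Alexa 594-tagged), heparin 20 uM, NaOAc pH 7, 6 h 37 C; ThT 30 uM, 1 h RT, ex 450/em 510 nm.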
# Tau FP inhib: blocks human tau fibril formation measured by polarization | Potency, µM (top dose mostly 57.7 µM), for the others: at the top dose activity, negative = inhibition, actives largely listed as inhibitors | K18 P301L tau heparin fibrillization, Alexa594 FP, 6 h | 280,000 tested, 0.39% active; also: nearly all actives have a fitted effect of over 55% in size
#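 Human K18 P301L fragment (15 uM unlabeled plus 0.24 uM Alexa 594-labeled) in 100 mM sodium acetate pH 7 with compound, aggregation induced by 20 uM heparin for 6 hr at 37 C. ThT (30 uM) added for 1 hr, then Alexa 594 FP read.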
# Tau fluor counter: counter-screen for tau fibril formation inhibitors. tau K18 P301L Alexa594 fluorescence, heparin fibrillization. Potency, µM (doses to about 57.7 µM), for inactives: at the highest dose activity change, negative = decrease. AID 1463. 280,000 tested, 0.93% active; also: nearly all actives have a fitted effect of over 55% in size
#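 Human tau K18 P301L (15 uM unlabeled, 0.24 uM Alexa 594-labeled) in 100 mM sodium acetate pH 7 with 20 uM heparin, 6 hr at 37 C. ThT 30 uM added, 1 hr ambient; Alexa 594 FP and total fluorescence read at 555/632 nm.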
# TR SRC2 fluor cs: counter-screen for TRb-SRC2 inhibitors: fluorescence interference | TRb/SRC2 Texas Red total fluorescence interference | Potency, µM (top dose mostly 106 µM), inactives show at the top dose fluorescence change, negative = quenching | 280,000 tested, 0.29% active; active = well fitted curve in either direction with a large enough effect; inconclusive = small, poorly fitted or top-dose-only effect
#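 Flags fluorescent or light-absorbing compounds by total fluorescence, S + 2P, at 555 nm excitation and 632 nm emission. Mixture: 20 nM Texas Red SRC2 peptide, 0.6 uM human TRb LBD, 1 uM T3, 5% DMSO; compound exposure 5 h at ambient temperature.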
# TRb-SRC2 inh: TRbeta-SRC2 interaction inhibition; 280,000 tested, 0.065% active; Potency, µM (titrated, usually from 106 µM), for inactives: at the highest dose activity change, negative = inhibition, hits mostly inhibitors; TRbeta-SRC2 peptide binding, fluorescence polarization; receptor liganded with 1 µM T3;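 also: plate controls were bound peptide for no effect and peptide without receptor for full effect; nearly all actives have a fitted effect of over 50% in size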
#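 Decrease in fluorescence polarization of 20 nM Texas Red SRC2 coactivator peptide flagged inhibition of its binding to 0.6 uM TRb LBD; 1 uM T3 included, incubation 5 hr, ex 555/em 632 nm.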
# Numbers without * were called inactive; ? = inconclusive; nt = not tested or not shown; [ ] = another dose, or the depositor's remark. Unless noted, calls follow the shape of the dose curve; as a rule, active = well fitted curve in the direction sought with a large enough effect; inconclusive = small, poorly fitted or top-dose-only effect, or another doubt; inactive = no such curve, though single readings can be large; an effect the other way counts as inactive or inconclusive. Unless noted, % is scaled to controls: 0 for no effect and ±100 for the full control effect; potency is read from the fitted curve at half-maximal effect.
SMILES,GoLoco inh red,Tau ThT inhib,Tau FP inhib,Tau fluor counter,TR SRC2 fluor cs,TRb-SRC2 inh
O=C1OC(/C=C/c2ccccc2)=NC/1=C/C=C/c1ccccc1,3%,16µM*,-13%,-3%,-4%,5%
CCOC(=O)OCC1OC(CCc2ccccc2)CCC1Oc1ccc(OC)cc1 (stereo not drawn),nt,-8%[11.5 µM],-9%[11.6 µM],-13%[11.6 µM],-2%[11.2 µM],2%[11.2 µM]
CCOC(=O)c1c(-c2ccc(C)cc2)csc1NC(=O)c1cc(=O)c2ccc(C)cc2o1,nt,-11%,-3%,-20%,35µM*[quencher],-10%
CC1=NN(c2ccccc2)C(=O)/C1=C/c1cc2cc(C)ccc2nc1N1CCCCC1,4%,?,-9%,?,-2%,?
COc1ccccc1Nc1c2c(nc3ccc(NC(=O)c4ccc(OC)c(OC)c4)cc13)CCCC2,nt,25µM*,-17%,?,-2%,0%
Cc1[nH]c2ccccc2c1/C=N/Nc1cccc(C(=O)O)c1,23%,13µM*,-8%,?,0%,0%
CC(C)=CCC/C(C)=C/CO/N=C1/C[C@@H](O)[C@@H](O)[C@@H]2[C@@H]3C(=O)N(C(C)(C)C)C(=O)[C@H]3CC[C@@H]12,nt,-5%[11.5 µM],-3%[11.6 µM],-8%[11.6 µM],-2%[11.2 µM],1%[11.2 µM]
c1ccc(C(c2ccccc2)N2CC[C@@]3(CCCNC3)C2)cc1,2%,nt,nt,nt,nt,nt
Cc1cc(C(=O)COC(=O)c2ccc(N)c([N+](=O)[O-])c2)c(C)n1-c1ccc2c(c1)OCO2,5%,?,2%,?,-2%[53 µM],0%[53 µM]
N#CC(c1ccc(Cl)cc1)N1CCOCC1 (stereo not drawn),-4%,-5%,-1%,0%,-2%,3%
C/C(=N\Nc1cccc2cccnc12)c1ccc(N)cc1,42%,25µM*,?,?,-7%,-1%
COc1ccc(NC(=O)Nc2ccc3c(c2)N(C)C(=O)CS3)cc1OC,34%,-6%,6%,-5%,-1%,-1%
O=C(Nc1ccc(Cl)c(Cl)c1)Nc1nnc(CC2=CCCCC2)s1,-4%,11%,8.9µM*,?,-1%,2%
COC(=O)c1c(NC(=O)c2cc(=O)c3cc(C)cc(C)c3o2)sc2c1CCC2,nt,1%,1%,-4%,4%,4%
CCOc1ccc2[nH]c(=O)c(CN(Cc3nnnn3Cc3ccco3)C3CCCCC3)cc2c1,149%,22µM*,?,-28%,?,14%
COC(=O)c1c(-c2cccs2)csc1NC(=O)c1ccc(C(C)(C)C)cc1,nt,25µM*,22µM*,-11%,-3%,-3%
Cc1[nH]n(C(N)=S)c(=O)c1N=Nc1cc(-c2ccc(Br)cc2)[nH]n1,11%,2.2µM*,3%,?,-16%,-3%
CCCCNC(=S)NCc1ccc2[nH]c(C)cc2c1,4%,-11%,13%,?,0%,-4%
Cc1cc(/C=N/NC(=O)c2ccccn2)c(C)n1-c1cccc([N+](=O)[O-])c1,10%,-17%,0%,-6%,-7%,-5%
O=C(NCCNCCO)C1(C(F)(F)F)CC(CCc2ccccc2)CCCO1 (stereo not drawn),nt,nt,nt,nt,-2%,1%
CC1(C)C(=O)NC(=O)N1CO,nt,nt,nt,nt,2%[201 µM],13%[201 µM]
CCCn1c(-c2ccc(F)cc2)nc2c(NCCN3CCCCC3)nc(C)nc21,13%,-5%,-5%,-9%,2%,2%
CCN1CCN(c2ccc(NC(=O)CCc3c(C)nc4c(-c5ccc(F)cc5)c(C)nn4c3C)cc2)CC1,14%,?,2%,18µM*[quencher],0%,0%
CCCn1c(C)cc(C(=O)COc2ccc(C)nc2[N+](=O)[O-])c1C,nt,-13%,8%,-7%,-4%,-6%
CN=c1scc(-c2ccccc2F)n1/N=C/c1ccc(O)c(O)c1O,42%,14µM*,?,25µM*[quencher],-23%,-4%
SMILES,GoLoco inh red,Tau ThT inhib,Tau FP inhib,Tau fluor counter,TR SRC2 fluor cs,TRb-SRC2 inh
COc1ccc(NC(=O)CSc2nnc(-c3cccs3)n2C)cc1OC,5%,-8%,-4%,-6%,0%,-9%
CCOC(=O)CC(NC(=O)c1cc2cc(Cl)ccc2oc1=O)c1ccc(C)cc1 (stereo not drawn),nt,-13%,-10%,-22%,14µM*[quencher],-10%
COC(=O)c1ccc(N2CCC(c3cc(-c4ccc(OC)cc4)n[nH]3)CC2)c([N+](=O)[O-])c1,3%,3.5µM*,?,?,0%,-12%
CCN(CC)c1ccc(/C=c2\sc3nnc(-c4ccccc4Cl)n3c2=O)cc1,-73%,7.1µM*,-4%,-14%,4%,10%
CCCNC(=O)c1ccc(-n2c(-c3ccccc3)cc3c2CCC(C)C3)cc1 (stereo not drawn),nt,-7%,13µM*,?,?,3%
Cc1ccc(-n2c(=O)c3oc4ccccc4c3n(Cc3cccc(F)c3)c2=O)cc1C,nt,-1%,1%,0%,-3%,9%
Cc1ccc(CSc2c(C)cnc3c2c(=O)n(C)c(=O)n3C)cc1,nt,2%,-4%,4%,2%,-3%
CC[C@]1(c2ccccc2)NC(=O)NC1=O,nt,nt,nt,nt,2%,1%
CCOC(=O)c1c(C)[nH]c(C)c1S(=O)(=O)N(C)CC(=O)Nc1ccc(OC)cc1,nt,1%,1%,-2%,-2%,5%
Cc1ccc(S(=O)(=O)c2nnn3c2nc(Nc2ccc(C(C)C)cc2)c2sccc23)cc1C,nt,16%,13µM*,?,-1%,7%
